According to PubChem BioAssay AID652154 (Broad Institute, 2013):
Screen size: about 360,000 compounds; about 4,200 (1.2%) were called active. Shown is part of a subset that was picked to be rich in actives. A number with no mark means an inactive call.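 Rule for the calls: active = mean replicate inhibition at least 60% with every replicate also reaching 60%; inconclusive = only one of the two criteria is met; inactive = mean below 60% and not all replicates reaching 60%.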

Assay: inhibitors of PAX8-driven TPO luciferase reporter, primary screen, RMG-I cells, single concentration (AID 652154);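 note: luciferase light reporting Pax8 driven TPO promoter activity; plate controls were median of neutral control wells for no effect and mitoxantrone controls for full effect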
Conditions: SteadyGlo, 24 h, at 12.6 µM, hits give high values

Which inhibition does the source give for `CCCC#Cc1ccc2c(c1)O[C@@H](CN(C)C(=O)CC)[C@H](C)CN([C@H](C)CO)S2(=O)=O` here?
Its inhibition is -8.15%.

For `C[C@H](CO)N1C[C@H](C)[C@H](CN(C)Cc2cccc(F)c2)Oc2ncc(C#CCN(C)C)cc2C1=O`, which inhibition is on record?
The inhibition was 10.3%.

With `CC(=O)Nc1ccc2c(c1)C(=O)N(C)[C@@H]1CC[C@@H](CC(=O)NCC3CCCCC3)O[C@@H]1CO2` as the compound, how does the inhibition read?
The inhibition was -4.32%.

With `C[C@H](NC(=O)C[C@H]1C=C[C@H](NS(=O)(=O)c2cccc(F)c2)[C@@H](CO)O1)c1ccccc1` as the compound, how does the inhibition read?
The inhibition was -17.2%.

For `O=C(c1cccnc1)N1CC[C@@H]2[C@@H](CO)Nc3ccc(-c4ccccc4)cc3[C@@H]21`, which inhibition is on record?
The inhibition was 1.4%.

Which inhibition does the source give for `CCOC(=O)Nc1ccc2c(c1)N(C(=O)CCCl)c1ccccc1[S@]2=O` here?
Its inhibition is 120% (active).

With `CC(C)CC1NC(=O)c2cc(Cl)ccc2-n2c1nc1ccccc1c2=O` (stereo not given) as the compound, how does the inhibition read?
The inhibition was 6.69%.

With `O=C(c1ccc(F)cc1)N1CC(=O)N2[C@H](C1)[C@@H](c1ccc(C#CC3CC3)cc1)[C@@H]2CO` as the compound, how does the inhibition read?
Its inhibition is 27.2%.

Which inhibition does the source give for `CCCNC(=O)C[C@H]1CC[C@H]2[C@@H](COc3ccc(NC(=O)Nc4c(C)noc4C)cc3C(=O)N2C)O1` here?
The inhibition was -6.6%.

With `CCCNC(=O)N[C@@H]1CC[C@@H](CCn2cc(C3CC3)nn2)O[C@@H]1CO` as the compound, how does the inhibition read?
Its inhibition is 3.4%.

Which inhibition does the source give for `Brc1ccc(COCCc2cn(Cc3ccccc3)c3ccccc23)cc1` here?
Its inhibition is -11.9%.

Which inhibition does the source give for `Cc1ccc(C(=O)Oc2ccc(C(=S)N3CCOCC3)cc2)cc1` here?
The inhibition was -7.47%.

Which inhibition does the source give for `Cn1ccc(=Nc2ccc(NC(=O)c3ccc(N=c4ccn(C)c5ccc([N+](=O)[O-])cc45)cc3)cc2)cc1` here?
Its inhibition is 79.6% (active).

For `COc1ccc(NC(=O)Nc2ccc3c(c2)C(=O)N([C@@H](C)CO)C[C@H](C)[C@H](CN(C)Cc2ccc(C(F)(F)F)cc2)OCCCC[C@H](C)O3)cc1`, which inhibition is on record?
The inhibition was 71.6% (active).

For `CC1CCN(c2nc3c(c(=O)[nH]c(=O)n3C)n2CCCc2ccccc2)CC1`, which inhibition is on record?
The inhibition was -19.2%.

For `O=C([C@H]1[C@H](CO)[C@H]2Cn3c(ccc(C4=CCCC4)c3=O)[C@@H]1N2C(=O)c1ccncc1)N1CCCCC1`, which inhibition is on record?
Its inhibition is 0.28%.

For `COc1ccc(S(=O)(=O)Nc2ccc3c(c2)C(=O)N([C@@H](C)CO)C[C@H](C)[C@@H](CN(C)S(=O)(=O)c2ccc(F)cc2)OCCCC[C@H](C)O3)cc1`, which inhibition is on record?
Its inhibition is 68.7% (active).

For `Cc1ccc(C(=O)C(=S)N2CCOCC2)cc1`, which inhibition is on record?
Its inhibition is 67.2% (active).

For `COCC#Cc1ccc([C@@H]2[C@@H](CO)N3C(=O)CN(C(=O)C4CCOCC4)C[C@@H]23)cc1`, which inhibition is on record?
Its inhibition is -23.4%.

With `CN(O)C(=S)c1ccccc1` as the compound, how does the inhibition read?
Its inhibition is 82% (active).

For `Cn1cnc(S(=O)(=O)N2C[C@H](O)COC[C@@H]3O[C@H](CC(=O)NC4CCCC4)CC[C@H]32)c1`, which inhibition is on record?
Its inhibition is -34%.

For `C[C@@H]1CN([C@H](C)CO)C(=O)c2cc(NS(=O)(=O)c3ccccc3)ccc2O[C@H]1CN(C)S(=O)(=O)c1ccc(Cl)cc1`, which inhibition is on record?
The inhibition was 3.11%.

Which inhibition does the source give for `C[C@@H]1CN([C@@H](C)CO)C(=O)c2cccc(NS(=O)(=O)c3cn(C)cn3)c2O[C@@H]1CN(C)Cc1ccc(Cl)c(Cl)c1` here?
Its inhibition is -5.72%.

For `Cc1csc(NC(=O)CSc2nc(=O)cc(N)n2-c2ccc(F)cc2)n1`, which inhibition is on record?
Its inhibition is -0.606%.

Which inhibition does the source give for `O=C(Nc1cccc([N+](=O)[O-])c1)N1CCc2ccccc2C1` here?
The inhibition was -115%.

With `C[C@@H]1CN([C@H](C)CO)C(=O)Cc2cc(NS(C)(=O)=O)ccc2O[C@H]1CN(C)S(=O)(=O)c1ccccc1` as the compound, how does the inhibition read?
The inhibition was -11.5%.

With `C[C@@H]1CCCCO[C@@H](CN(C)Cc2ccc(C(=O)O)cc2)[C@@H](C)CN([C@@H](C)CO)C(=O)c2cc(NC(=O)Nc3ccc(C(F)(F)F)cc3)ccc2O1` as the compound, how does the inhibition read?
Its inhibition is -6.61%.

With `CC=Cc1ccc2n(c1=O)C[C@H]1[C@H](CO)[C@@H](C(=O)N3CCCCC3)N(Cc3ccccn3)[C@@H]21` (mixture of isomers) as the compound, how does the inhibition read?
Its inhibition is 0.555%.

For `O=C(OCC(=O)N1CCN(C(=O)c2ccco2)CC1)c1ccc(Cl)c(Cl)c1`, which inhibition is on record?
The inhibition was 6.78%.

Which inhibition does the source give for `C[C@H]1CCCCO[C@@H](CN(C)Cc2ccc(C(F)(F)F)cc2)[C@@H](C)CN([C@@H](C)CO)C(=O)c2cc(NC(=O)Nc3ccccc3)ccc2O1` here?
The inhibition was 67.9% (active).

Which inhibition does the source give for `C[C@@H]1CN([C@H](C)CO)C(=O)c2cc(NS(=O)(=O)c3cn(C)cn3)ccc2O[C@H]1CN(C)S(=O)(=O)c1ccc(Cl)cc1` here?
Its inhibition is 1.32%.

Which inhibition does the source give for `CN(C)CCN1CCN(c2cc(-c3cccc(Cl)c3)nc3ccnn23)CC1` here?
The inhibition was -3.43%.

Which inhibition does the source give for `C[C@@H]1CCCCO[C@@H](CN(C)S(=O)(=O)c2cccs2)[C@@H](C)CN([C@@H](C)CO)C(=O)c2cc(NS(=O)(=O)c3ccc(F)cc3)ccc2O1` here?
Its inhibition is 32%.

Which inhibition does the source give for `CCOc1c(Nc2cccc(Cl)c2)c(=O)c1=O` here?
Its inhibition is -11.1%.

Which inhibition does the source give for `O=C(C1CCC1)N1CCCCN2[C@H](CO)[C@H](c3ccc(-c4cccc(F)c4)cc3)[C@H]2C1` here?
Its inhibition is 84.3% (active).

With `CC(C)NC(=O)N1[C@H](CO)[C@@H]2c3ccccc3N(C(=O)c3ccccc3F)C[C@@H]21` as the compound, how does the inhibition read?
Its inhibition is -9.8%.

With `CC(C)Cc1nnc(NC(=O)CCNC(=O)c2ccccc2Cl)s1` as the compound, how does the inhibition read?
Its inhibition is -15.6%.

For `CC(=O)Nc1cccc(NC(=O)c2ccc3c(c2)CCN3S(C)(=O)=O)c1`, which inhibition is on record?
Its inhibition is -7.18%.

For `Cc1ccc(S(=O)(=O)Nc2ccc3c(c2)C(=O)N([C@H](C)CO)C[C@H](C)[C@H](CN(C)S(=O)(=O)c2ccc(F)cc2)OCCCC[C@@H](C)O3)cc1`, which inhibition is on record?
Its inhibition is -6.17%.

With `COCC(=O)N(C)C[C@@H]1Oc2cc(C#Cc3cccnc3)ccc2S(=O)(=O)N([C@H](C)CO)C[C@H]1C` as the compound, how does the inhibition read?
Its inhibition is 6.54%.
